These results are taken from PubChem BioAssay (EPA / NIEHS).

Read-out in assay [1]: Interleukin 17F (IL17F), IL17F (gene 112744)
In words: BSK_BT_xIL17F: BioMAP Diversity Plus: BT Assay for Interleukin 17F (IL17F) Biomarker Activity (AID 2284243). The note with it: primary human B cells with PBMC. The procedure, abridged:
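Human PBMC co-cultured with B cells, compound exposure 24 h; secreted IL-17F quantified by Luminex xMAP, referenced to DMSO control. PBMC viability measured in parallel by Alamar Blue reduction.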

Read-out in assay [2]: Actin alpha 1 (ACTA1), ACTA1 (gene 58)
The experiment in a line: BSK_MyoF_ACTA1: BioMAP Diversity Plus: MyoF Assay for Actin alpha 1 (ACTA1) Biomarker Activity (AID 2284244). The note with it: primary human lung fibroblasts. The procedure, abridged:
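Cells were exposed to chemical for 24 h before a-SMA levels were quantified by ELISA in human lung fibroblasts. Increases were fitted against DMSO as negative control; parallel SRB staining (0.1% after 10% TCA fixation, 560 nm) assessed cytotoxicity.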

Read-out in assay [3]: Interleukin 2 (IL2), IL2 (gene 3558)
In words: BSK_BT_xIL2: BioMAP Diversity Plus: BT Assay for Interleukin 2 (IL2) Biomarker Activity (AID 2284245). The note with it: primary human B cells with PBMC. The gist of the method:
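The BT system combines human B cells with peripheral blood mononuclear cells. Twenty-four hours after chemical dosing, secreted IL-2 was measured with xMAP bead technology, and responses were analyzed as increases over DMSO controls.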

Read-out in assay [4]: Collagen IV, COL4A1 (gene 1282)
The experiment in a line: BSK_MyoF_CollagenIV: BioMAP Diversity Plus: MyoF Assay for Collagen IV Biomarker Activity (AID 2284247). The note with it: primary human lung fibroblasts. The procedure, abridged:
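Human lung fibroblast system, 24 h chemical exposure. Endpoint: Collagen IV by ELISA, upward fit vs DMSO.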

Read-out in assay [5]: Monokine induced gamma interferon (MIG), CXCL9 (gene 4283)
In words: BSK_KF3CT_MIG: BioMAP Diversity Plus: KF3CT Assay for Monokine induced gamma interferon (MIG) Biomarker Activity (AID 2284248). The note with it: primary human keratinocytes with fibroblasts. The gist of the method: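 Human keratinocyte–foreskin fibroblast co-culture; MIG measured by ELISA 24 h after chemical dosing, fitted upward versus DMSO. Cytotoxicity was assessed in parallel cultures by SRB total-protein staining read at 560 nm.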

Read-out in assay [6]: Vascular cell adhesion molecule 1 (VCAM1), VCAM1 (gene 7412)
In words: BSK_BF4T_VCAM1: BioMAP Diversity Plus: BF4T Assay for Vascular cell adhesion molecule 1 (VCAM1) Biomarker Activity (AID 2284249). The note with it: primary human bronchial epithelial cells with fibroblasts. The gist of the method: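 Cell-surface VCAM-1 quantified by ELISA after 24 h chemical exposure of human bronchial epithelial/dermal fibroblast co-cultures, with SRB staining in parallel wells for cytotoxicity; DMSO baseline, positive-direction fitting.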

Read-out in assay [7]: Interferon-inducible T-cell alpha chemoattractant (ITAC), CXCL11 (gene 6373)
In words: BSK_hDFCGF_ITAC: BioMAP Diversity Plus: hDFCGF Assay for Interferon-inducible T-cell alpha chemoattractant (ITAC) Biomarker Activity (AID 2284251). The conditions noted are these: primary human foreskin fibroblasts. The procedure, abridged:
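I-TAC levels were read by ELISA on human dermal foreskin fibroblast primary cultures 24 h after dosing, analysed against DMSO in the positive direction. Cytotoxicity was assessed alongside by sulforhodamine B total-protein staining.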

Read-out in assay [8]: Plasminogen activator inhibitor-1 (PAI1), SERPINE1 (gene 5054)
The experiment in a line: BSK_KF3CT_PAI1: BioMAP Diversity Plus: KF3CT Assay for Plasminogen activator inhibitor-1 (PAI1) Biomarker Activity (AID 2284252). The conditions noted are these: primary human keratinocytes with fibroblasts. The procedure, abridged: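 Cells (human keratinocytes co-cultured with foreskin fibroblasts) are exposed to test chemical for 24 h. PAI-1 is then measured by ELISA and analysed for signal gain against DMSO.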

Read-out in assay [9]: Interleukin-8 (IL8), CXCL8 (gene 3576)
The experiment in a line: BSK_KF3CT_IL8: BioMAP Diversity Plus: KF3CT Assay for Interleukin-8 (IL8) Biomarker Activity (AID 2284254). The conditions noted are these: primary human keratinocytes with fibroblasts. The gist of the method: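 Human keratinocyte/foreskin fibroblast co-culture dosed 24 h; IL-8 measured by ELISA relative to DMSO. Parallel cultures stained with SRB for total protein to flag cytotoxicity.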

Read-out in assay [10]: Plasminogen activator inhibitor-1 (PAI1), SERPINE1 (gene 5054)
In words: BSK_MyoF_PAI1: BioMAP Diversity Plus: MyoF Assay for Plasminogen activator inhibitor-1 (PAI1) Biomarker Activity (AID 2284256).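 On outcome: PAI-1 read 24 h after compound addition.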 The conditions noted are these: primary human lung fibroblasts. The procedure, abridged:
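Primary human lung fibroblasts treated with chemical for 24 h; PAI-1 levels quantified by ELISA relative to DMSO. Cytotoxicity was assessed in parallel cultures by SRB total-protein staining (0.1% SRB after 10% TCA fixation, 560 nm).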

Read-out in assay [11]: CD69, CD69 (gene 969)
In words: BSK_IMphg_CD69: BioMAP Diversity Plus: IMphg Assay for CD69 Biomarker Activity (AID 2284257). The conditions noted are these: primary human endothelial cells with macrophages. The procedure, abridged: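 Readout is ELISA for CD69 in primary human venular endothelial cell/macrophage co-culture, taken at 24 h post-dosing. SRB staining of parallel cultures gauged overt cytotoxicity; signal increase versus DMSO defined activity.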

Read-out in assay [12]: Eotaxin 3, CCL26 (gene 10344)
The experiment in a line: BSK_BF4T_Eotaxin3: BioMAP Diversity Plus: BF4T Assay for Eotaxin 3 Biomarker Activity (AID 2284258). The conditions noted are these: primary human bronchial epithelial cells with fibroblasts. The procedure, abridged: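 ELISA measurement of Eotaxin-3 after 24 h chemical exposure in a bronchial epithelial/dermal fibroblast co-culture, with DMSO as baseline. Parallel SRB staining (0.1% SRB after 10% TCA fixation, 560 nm) flagged overt cytotoxicity.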

Read-out in assay [13]: Monocyte Chemoattractant Protein-1 (MCP1), CCL2 (gene 6347)
The experiment in a line: BSK_BF4T_MCP1: BioMAP Diversity Plus: BF4T Assay for Monocyte Chemoattractant Protein-1 (MCP1) Biomarker Activity (AID 2284259). The conditions noted are these: primary human bronchial epithelial cells with fibroblasts. The procedure, abridged: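 MCP-1 ELISA readout taken 24 h after dosing in the BF4T system (bronchial epithelial cells plus dermal fibroblasts). Parallel SRB total-protein staining flagged cytotoxicity; DMSO served as baseline, positive fitting direction.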

Read-out in assay [14]: Intercellular Adhesion Molecule 1 (ICAM1), ICAM1 (gene 3383)
The experiment in a line: BSK_BF4T_ICAM1: BioMAP Diversity Plus: BF4T Assay for Intercellular Adhesion Molecule 1 (ICAM1) Biomarker Activity (AID 2284260). The note with it: primary human bronchial epithelial cells with fibroblasts. The gist of the method: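 ICAM-1 levels measured by ELISA after 24 h chemical treatment of bronchial epithelial cell/dermal fibroblast co-cultures, read against DMSO baseline. Overt cytotoxicity checked in parallel cultures by sulforhodamine B staining.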

Read-out in assay [15]: Interleukin-8 (IL8), CXCL8 (gene 3576)
The experiment in a line: BSK_MyoF_IL8: BioMAP Diversity Plus: MyoF Assay for Interleukin-8 (IL8) Biomarker Activity (AID 2284261). The conditions noted are these: primary human lung fibroblasts. The gist of the method:
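Human lung fibroblast (MyoF system) cultures dosed for 24 h, then IL-8 measured by ELISA. Response taken relative to DMSO; parallel SRB total-protein staining for cytotoxicity.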

Read-out in assay [16]: CD90, THY1 (gene 7070)
The experiment in a line: BSK_BF4T_CD90: BioMAP Diversity Plus: BF4T Assay for CD90 Biomarker Activity (AID 2284262). The note with it: primary human bronchial epithelial cells with fibroblasts. The gist of the method: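 CD90 levels by ELISA after 24 h treatment of human bronchial epithelial cell/dermal fibroblast cultures, analysed versus DMSO. Overt cytotoxicity checked in parallel cultures by sulforhodamine B staining.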

Read-out in assay [17]: Basic fibroblast growth factor (bFGF), FGF2 (gene 2247)
The experiment in a line: BSK_MyoF_bFGF: BioMAP Diversity Plus: MyoF Assay for Basic fibroblast growth factor (bFGF) Biomarker Activity (AID 2284246). The note with it: primary human lung fibroblasts. The procedure, abridged: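 Chemicals are added to human lung fibroblast cultures and incubated 24 h. bFGF is then measured by ELISA, while parallel cultures receive SRB staining for total protein as a cytotoxicity check. Data are fitted upward against DMSO.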

Values joined by “and” are separate entries in the source; they are usually repeats but may differ in a detail not shown here. Identical values can stand only once. Some structures have more than one record in an assay (separate samples or runs), and their calls can disagree. Active and inactive are the calls of the source. How the source made its calls: active means hit-call score of the fitted dose curve at least 0.9, where 1 is the maximum; inactive means score below 0.9.

As for `OCC(F)(F)C(F)(F)C(F)(F)C(F)(F)C(F)(F)C(F)(F)C(F)(F)C(F)(F)CO`, the AC50 (in general, the concentration at which the activity in the assay is half-maximal) in assay [1] was 53.8 µM (active) and 38.5 µM (active); in [2], 44.9 µM (active) and 42.5 µM (active); in assay [3] it was 54.7 µM (active) and 46.9 µM (active); in assay [4], 49.1 µM (active); in assay [5] it was 49.2 µM (active) and 48.4 µM (active); in assay [6], 12 µM (active). Besides, the concentration at half-maximal activity (AC50) in assay [7] is 44.9 µM (active) and 43 µM (active); in [8], 54.3 µM (active) and 48.3 µM (active); in [9], 47.4 µM (active) and 50.4 µM (active); in assay [11], 54.4 µM (active) and 42.6 µM (active); in [12] it was 15.3 µM (active) and 16.6 µM (active); in assay [13], 16.7 µM (active) and 9.07 µM (active). Also, in [14], the AC50 is 16.4 µM (active) and 12.2 µM (active). For the same compound, the outcome in [4], in [6], in assay [10], in assay [15] and in assay [16] was inactive.

On to `NCC(F)(F)C(F)(F)C(F)(F)C(F)(F)C(F)(F)C(F)(F)C(F)(F)C(F)(F)F`, for which the result in [1], in assay [2], in assay [3], in assay [17], in assay [4] and in [5] was inactive. For the same compound, the result in assay [6], in assay [7], in assay [8], in assay [9], in [10] and in assay [11] was inactive. In addition, the result in [12], in assay [13], in assay [14], in assay [15] and in assay [16] was inactive.

In the case of `O=C1c2c(O)ccc(Nc3ccc(CCO)cc3)c2C(=O)c2c([N+](=O)[O-])ccc(O)c21`, the half-maximal activity concentration (AC50) in assay [1] is 35.3 µM (active); in assay [2] it was 25.6 µM (active); in assay [4], 34.1 µM (active); in [10] it was 32.3 µM (active); in assay [15], 1.65 µM (active). The outcome in assay [3] and in [17] was inactive.

For `C=CC(=O)OCC(F)(F)C(F)(F)C(F)(F)C(F)(F)C(F)(F)C(F)(F)C(F)(F)C(F)F`, the AC50 in [1] is 18.8 µM (active); in assay [2] it was 30 µM (active) and 19.5 µM (active); in [3], 44.5 µM (active); in [7], 30 µM (active). The outcome in assay [3], in [4], in [5], in assay [6], in assay [8] and in assay [9] was inactive. Moreover, the result in assay [10], in [11], in [12], in assay [13], in assay [14] and in assay [15] was inactive. Besides, the result in assay [16] was inactive.

As for `CNS(=O)(=O)C(F)(F)C(F)(F)C(F)(F)C(F)(F)C(F)(F)C(F)(F)C(F)(F)C(F)(F)F`, the AC50 in assay [1] is 16.4 µM (active) and 7.34 µM (active); in assay [4], 2.71 µM (active) and 3.58 µM (active); in assay [8], 7.81 µM (active); in [9], 8.13 µM (active) and 9.41 µM (active); in assay [12] it was 3.88 µM (active) and 220 nM (active); in assay [15], 9.75 µM (active). The result in [2], in assay [3], in assay [17], in assay [5], in assay [6] and in [7] was inactive. In addition, the result in assay [8], in assay [10], in assay [11], in assay [13], in [14] and in assay [15] was inactive. In [16], the outcome was inactive.

`C[Si](Cl)(Cl)CCC(F)(F)C(F)(F)C(F)(F)C(F)(F)C(F)(F)C(F)(F)F`: the result in [1], in [2], in [3], in [17], in assay [4] and in assay [5] was inactive. The result in [6], in [7], in [8], in [9], in assay [10] and in assay [11] was inactive. In addition, the outcome in assay [12], in assay [13], in [14], in [15] and in assay [16] was inactive. Also, the AC50 in assay [7] is 1.49 µM (active).

As for `Cc1cc(O)c(C(C)(C)C)cc1C(C)(C)C`, the AC50 in [1] is 27.3 µM (active); in assay [2], 3.74 µM (active); in [3], 31.2 µM (active); in assay [17] it was 5.37 µM (active); in assay [4], 4.74 µM (active); in assay [10], 7.48 µM (active). Moreover, the concentration at half-maximal activity (AC50) in assay [15] was 32.8 µM (active).
